Bioassay records (PubChem BioAssay)
proKLK7 act: proKLK7 zymogen activators, primary screen, biochemical, fluorescence intensity; Kallikrein-7 (Homo sapiens), P49862; purified proKLK7, EDANS-DABCYL substrate fluorescence; 100% is mature enzyme control, 0% vehicle; activation, % at 7 µM; 370,000 compounds, 0.9% hits;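 active = activation above the mean of all tested compounds plus 3 SD, computed per campaign excluding outliers beyond control limits, cut at about 13% in these data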
Target sequence (P49862 whole entry, looked up): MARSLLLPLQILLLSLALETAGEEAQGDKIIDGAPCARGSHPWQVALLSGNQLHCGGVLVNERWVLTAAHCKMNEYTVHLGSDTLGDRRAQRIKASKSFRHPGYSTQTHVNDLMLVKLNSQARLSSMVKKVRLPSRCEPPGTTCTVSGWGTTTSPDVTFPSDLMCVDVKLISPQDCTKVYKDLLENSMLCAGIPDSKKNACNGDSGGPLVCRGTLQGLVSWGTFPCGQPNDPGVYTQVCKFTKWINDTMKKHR
ADAM17 inh: ADAM17 inhibitors, primary screen, biochemical, QFRET. inhibition, % at 6.95 µM. recombinant ADAM17, EDANS/DABCYL FRET peptide cleavage. 370,000 compounds, 0.83% hits. AID 720648, 2013. Disintegrin and metalloproteinase domain-containing protein 17 (Homo sapiens), P78536;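 active = inhibition above the mean of compounds lying between control limits plus 3 SD, set per campaign, cut at about 8.5% in these data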
PLCg1 inh: PLC-gamma1 enzyme inhibitors, primary screen, biochemical, fluorescence, purified enzyme. 1-phosphatidylinositol 4,5-bisphosphate phosphodiesterase gamma-1 (Homo sapiens), P19174. fluorogenic substrate. inhibition, % at 12.2 µM. 370,000 compounds, 0.84% hits. AID 720700, 2013; in the data active = inhibition above about 9.5%
PLC-beta3 inh: human PLC-beta3 inhibitors, primary screen, biochemical, fluorescence. Purified PLC-beta3, fluorogenic substrate. inhibition, % at 12.2 µM. 1-phosphatidylinositol 4,5-bisphosphate phosphodiesterase beta-3 (Homo sapiens), Q01970. 370,000 compounds, 0.18% hits; in the data active = inhibition above about 11%
ADAM10 inh: human ADAM10 inhibitors, primary screen, biochemical, QFRET, HTS; AID 720582, 2013; recombinant ADAM10, EDANS/DABCYL FRET peptide cleavage, 3 h; 370,000 compounds, 0.62% hits; inhibition, % at 7 µM;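 active = inhibition above a per-campaign cutoff equal to the mean of compounds falling between control-based bounds plus 3 SD, cut at about 20% in these data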
proKLK7 act conf: proKLK7 zymogen activators, confirmation, biochemical, fluorescence intensity, triplicate; 3,200 compounds, 68% hits; activation, % at 7 µM; shares compounds with proKLK7 act; purified proKLK7, EDANS-DABCYL substrate fluorescence; scaled: vehicle 0, mature enzyme 100;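 active = activation, as change over the incubation, above the mean of all tested compounds plus 3 SD, cut at about 13% in these data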
EDANS-DABCYL int: EDANS-DABCYL substrate optical interference, artefact control for kallikrein-7 zymogen activator project, biochemical, fluorescence intensity, high throughput | shares compounds with proKLK7 act | no enzyme, 4 h; solvent 0%, active enzyme control 100% | activation, % at 7 µM | 3,200 compounds, 80% hits | AID 686952, 2013;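 active = activation above the all-compound mean plus 3 SD, ignoring values outside control-based bounds, cut at about 4.8% in these data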;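 note: value is the 4 h activation minus the activation read at time zero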
K7 EDANS ctr: EDANS fluorescence interference in dose response, no enzyme | shares compounds with proKLK7 act | EDANS-DABCYL peptide fluorescence interference | EC50, µM | 250 compounds, 20% hits | AID 720493;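 active = compounds that raise the fluorescence signal in this interference counterscreen, with EC50 at or below 10 µM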;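 note: intact quenched peptide substrate alone read at 355 nm excitation and 520 nm emission; signal is fluorescence gain from T0 to T4 after four hours at room temperature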
Each line names hits and unclear results; the compound was inactive in the other large screens (follow-up assays come after a bar, where shown). Shown are actives, neighbours in structure and some others; about 2.9% of the full set was active somewhere.

N#Cc1cnn2ccc(-c3ccc4c(c3)CCC4)nc12	proKLK7 act 95 | proKLK7 act conf 57 | EDANS-DABCYL int 76
CCCCN(CC)CCCNC(=O)c1cc2cc3ccc(OC)cc3nc2o1	proKLK7 act 63 | proKLK7 act conf 58 | EDANS-DABCYL int 72
CCCCNC(=O)C[C@H]1C[C@@]2(C(=O)OC)C(=C[C@H](COCc3ccccc3)O[C@@H]2C)N(CCc2ccc(OC)c(OC)c2)C1=O	none
Cc1cc(=O)oc2c3c(cc(OCC(=O)NCc4ccco4)c12)OC(C)(C)CC3	none
OC1CN=C2CCCc3c2n(c2ccc(Cl)cc32)C1 (stereo not drawn)	proKLK7 act 17.2 | proKLK7 act conf inactive | EDANS-DABCYL int inactive
CN(C)[C@@H]1CCN(c2cccc3c2S(=O)(=O)N2CC[C@H](C2)O3)C1	none
O=C(OCC(=O)N1CCCc2ccccc21)c1ccccc1NCCO	none
C=CCN1C(=O)[C@@H](CC(=O)NCCCN2CCCC2=O)[C@]2(C(=O)OCC)CCCCC/C=C/12	none
O=C1CCN2C=Nc3cccc4ccc1c2c34	proKLK7 act 56 | proKLK7 act conf 68 | EDANS-DABCYL int 66
Cc1cc(=O)oc2c(CN3CCC(C)CC3)c(O)c(Cl)cc12	proKLK7 act 70 | proKLK7 act conf 65 | EDANS-DABCYL int 66
COC(=O)[C@H](C(C)C)N1CCc2nnn(CC3CCCCC3)c2-c2ccccc2S1(=O)=O	none
Cc1cc(NC(=O)COC(=O)c2ccccc2NCCO)no1	proKLK7 act 34 | proKLK7 act conf 27 | EDANS-DABCYL int 24
Cc1nn(CCC(=O)NNC(=O)Nc2ccccc2F)c(C)c1[N+](=O)[O-]	none
CC(C)OC(=O)CC(=O)CSc1nc2c(c(-c3cccs3)c1C#N)CCC2	proKLK7 act 15 | proKLK7 act conf inactive | EDANS-DABCYL int 12
Cc1c2c(n3c(nc4ccccc43)c1C#N)N(CCCN(C)C)CC2	proKLK7 act 63.0 | proKLK7 act conf inactive | EDANS-DABCYL int 7.4
COc1ccc(C2C=C(c3ccc(C)c(C)c3)Nc3ncnn32)c(OC)c1OC (stereo not drawn)	proKLK7 act 18.1 | proKLK7 act conf 23.8 | EDANS-DABCYL int 30.5
CNc1cncc(-c2cccnc2)n1	proKLK7 act 67 | proKLK7 act conf 76 | EDANS-DABCYL int 79
Cc1ccc(NCC(=O)Nc2c(C)n(C)n(-c3ccccc3)c2=O)cc1S(=O)(=O)N(C)C	none
Cc1ccc(NC(=S)NNC(=O)c2cnccn2)cc1	none
NC(=O)CN1C(=O)C2C3CCC(C3)C2C1=O (stereo not drawn)	none
Nc1cccc(-c2cccc3nncn23)c1	proKLK7 act 29.0 | proKLK7 act conf inactive | EDANS-DABCYL int inactive
COc1cc(OCc2ccccc2)c2c(CCC(=O)O)cc(=O)oc2c1	proKLK7 act 89 | proKLK7 act conf 59 | EDANS-DABCYL int 58
COc1cc(C(=O)OCC(=O)Nc2ccc(SC(F)F)cc2)cc(OC)c1OC	none
COC(=O)CSc1nc2ccc(N)cc2s1	none
COC(=O)c1c(C)oc2c1cc(NS(=O)(=O)c1cccs1)c1ccccc12	none
Cc1cc(NC(=O)CC#N)n(-c2ccccc2)n1	none
Cn1c(-c2cc3ccccc3oc2=O)nc2ccccc21	none
N#Cc1cccc(NC(=O)OCCN2C(=O)CCC23CCC(c2ccccc2)CC3)c1 (stereo not drawn)	none
Cc1cc(C)c2c(N)c(C(=O)Nc3ccccc3Br)sc2n1	proKLK7 act 178.6 | proKLK7 act conf 123.6 | EDANS-DABCYL int 56.5
O=C(NCc1ccc(C(F)(F)F)cc1)C1CC(c2ccccc2C(F)(F)F)=NO1 (stereo not drawn)	none
CCN(CC(=O)Nc1c(F)cccc1F)C(=O)c1cccc(S(=O)(=O)N2CCCCCC2)c1	none
Nc1ccc2c(C(F)(F)F)cc(C(F)(F)F)nc2n1	proKLK7 act 38 | proKLK7 act conf 47 | EDANS-DABCYL int 42
COc1cc(OC)c2c(=O)cc(-c3ccccc3)oc2c1	none
CC(C)OC(=O)CC(=O)CSc1nc2c(cc1C#N)CCCCCC2	proKLK7 act 18 | proKLK7 act conf 70 | EDANS-DABCYL int 77
NC(=S)N/N=C/c1ccccc1OC(=O)c1cc2ccccc2oc1=O	proKLK7 act 42 | proKLK7 act conf 228 | EDANS-DABCYL int 200
C[C@@H]1CN([C@@H](C)CO)S(=O)(=O)c2ccc(Br)cc2O[C@@H]1CN(C)S(=O)(=O)c1ccc(F)cc1	none
COc1ccc(OC)c(/C=N/NC(=O)c2cc[n+](CC(=O)c3ccccc3)cc2)c1	proKLK7 act 31 | proKLK7 act conf 63 | EDANS-DABCYL int 65
FC(F)(F)c1ccccc1C1=CC(c2ccccc2)n2ncnc2N1 (stereo not drawn)	proKLK7 act 25.5 | proKLK7 act conf 26.8 | EDANS-DABCYL int 26.1
Cc1c(C)c2cc(Cl)c(O)c(CN3CCN(C)CC3)c2oc1=O	proKLK7 act 76.2 | proKLK7 act conf 63.9 | EDANS-DABCYL int 69.3
CN(C(=O)C(C)(C)C)[C@H]1C[C@H]2c3[nH]c4ccccc4c3CCN2C(=O)[C@H]1CO	proKLK7 act 27 | proKLK7 act conf inactive | EDANS-DABCYL int 9.6
COC(=O)c1ccc2c(CCO)c[nH]c2c1	proKLK7 act 16 | proKLK7 act conf inactive | EDANS-DABCYL int 12
Cc1csc2nc3cc(C(N)=O)ccc3c(=O)n12	proKLK7 act 22.0 | proKLK7 act conf 62.7 | EDANS-DABCYL int 77.3
Cc1ccccc1NC(=O)CN(C)S(=O)(=O)c1cccs1	none
N=c1c(C(=O)NCC2CCCO2)cc2c(=O)n3ccccc3nc2n1C1CCCC1 (stereo not drawn)	proKLK7 act 105.6 | proKLK7 act conf 42.5 | EDANS-DABCYL int 30.2 | K7 EDANS ctr inactive
CN1C(=O)c2cccc3c(S(=O)(=O)NCc4ccco4)ccc1c23	proKLK7 act 21.4 | proKLK7 act conf 14.3 | EDANS-DABCYL int 14.1
